From PubChem BioAssay (NCI)
The panel holds about 83,000 compounds, 20% with a hit somewhere; the sample as a whole holds those more often.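 The endpoint reported here, percent growth, reads 100 for growth as untreated, 0 for no net growth and -100 for all cells dead.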 A number with no mark means an inactive call. The source made the active and inactive calls.

Each compound was assayed on UO-31 renal (assay: NCI-60 one-dose screen, 48 h (100 = growth as untreated, 0 = no growth, -100 = all killed)). Settings: 10 µM.
Method: Growth inhibition of the UO-31 human tumor cell line is measured as a screen for anti-cancer activity. Cells are grown in 96 well plates and exposed to the test compound for 48 hours. Compounds are tested at a single concentration, which is 10^-5 M for most compounds. The reported endpoint is percent growth (GI% or GIPRCNT), where numbers from 0 - 100% represent growth inhibition, and numbers from -100% - 0 represent cell death. For example, a value of 40 represents 60% growth inhibition. A value of 0 means no net growth occurred over the course of the experiment. A value of -40 indicates 40% of cells at the beginning of the experiment died by the end of the experiment. A value of -100 means all cells are dead at the end of the experiment.
NCI-60 Human Tumor Cell Lines Screen was performed using the standard one-dose NCI protocol, which is described in more detail at https://dtp.cancer.gov/discovery_development/nci-60/default.htm.
Compounds with GIPRCNT values below 10 were considered active. Activity score was based on GIPRCNT using the following formula: […]
Score is 0 for GIPRCNT values of 100 or above, 50 for GIPRCNT values of 0, and 100 for GIPRCNT values of -100.
Compound CO[C@H]1CSS[C@@H]1Cn1nc(-c2ccc(Oc3ccccc3)cc2)c2c(N)ncnc21 has a growth of 17.7%. CC(=O)C1=C(C)NC(SCC(=O)Nc2ccc(S(=O)(=O)Nc3cc(C)on3)cc2)=NC1c1ccccc1 (stereo not given) was tested, and the growth was 89.2%. For C=C1CCC2C3(C)COC(c4cc(F)cc(F)c4)OC3CCC2(C)C1C/C=C1/C(=O)OCC1O (stereo not given), the growth was -97.1% (active). In the case of CN1CCN(c2ccc(C(=O)/C=C/c3cc(C(F)(F)F)ccc3Cl)cc2)CC1, the growth is reported as -99.2% (active). In the case of O=C(CSc1nnc(-c2c[nH]c3ccccc23)n1-c1ccccc1)c1ccc(Br)cc1, the growth is reported as 26%. For COC[C@@H](CC(C)C)N=C1N/C(=C\c2ccc3ncsc3c2)C(=O)N1C, the growth was -19.4% (active). Cc1cc2nc3c4ccccc4n(CCO)c3nc2cc1C gave a growth of 28.6%. In the case of Cc1ccc(CSc2nc(Cl)c(C#N)c(-c3ccc(F)cc3)n2)cc1, the growth is reported as 67.9%. For Brc1ccc(N/N=C/c2c[nH]c3ccccc23)nc1, the growth was 2.76% (active). Nc1nnc(-c2c[nH]c3ncccc23)c(-c2c[nH]c3ccc(Br)cc23)n1 was tested, and the growth was 35.6%. With CCOC(=O)C1=C(N)N(c2ccccc2)C2=C(C(=O)CC(C)(C)C2)C1c1ccc(Cl)cc1 (stereo not given) the growth was 29%. With CNC(=O)c1cccc(N2CCc3c2ccc(NC(=O)Nc2ccc(N4CCN(C)CC4)c(C(F)(F)F)c2)c3F)c1 the growth was -100% (active). Work on C/C(=N\N=C\c1ccc(Cl)c([N+](=O)[O-])c1)c1ccc2c(c1)Nc1ccccc1S2 yielded a growth of 76.9%. CN(C)c1ccc(/C=C/c2nc3ccccc3c(=O)n2CC(=O)Nc2ccc(Cl)cc2)cc1 gave a growth of 87.4%. With COc1ccc(-c2cc(C(=O)N=Nc3c(O)[nH]c4ccc(F)cc34)c3ccccc3n2)cc1 the growth was 67.6%. Compound O=C(NO)c1ccc(CNC(=O)[C@H]2Cc3c([nH]c4ccccc34)[C@H](c3ccccc3)N2)cc1 has a growth of 46.3%. Nc1nc(Nc2ccc(Cl)cc2)n(Cc2cccc(Br)c2)n1 was tested, and the growth was -7.87% (active). C=CCn1c(SCC(=O)Nc2ccc(C(=O)/C=C/c3ccccc3)cc2)nnc1-c1c[nH]c2ccccc12 showed a growth of 31.2%. In the case of COc1ccc(/C=C/C(=O)c2ccc(NC(=O)CN3C(=O)NC(C)(c4ccccc4)C3=O)cc2)cc1 (stereo not given), the growth is reported as 56.8%. For CC(=O)NCC1=C(C)C=C2C(=O)[C@](C)(O)C3(CC3)C(C)=C21, the growth was -32.2% (active). COc1ccc2[nH]c(O)c(N=NC(=O)COc3ccc(NC(=O)Nc4ccc(Cl)c(Cl)c4)cc3)c2c1 gave a growth of 111%. In the case of O=C(N/C(=C1/OCCN1Cc1ccccc1)[P+](c1ccccc1)(c1ccccc1)c1ccccc1)c1ccccc1, the growth is reported as 83.1%. Compound O=C(CSc1nnc(-c2ccc3nc(-c4ccccc4)[nH]c3c2)o1)Nc1ccc(Br)cc1 has a growth of 74.4%. With COc1ccc(CN2[C@H](C(=O)NCCCCCCC(=O)NO)Cc3c([nH]c4ccccc34)[C@H]2C2CC2)cc1 the growth was 7.67% (active). In the case of OCc1[nH]nc2cc(Nc3ncc4ccc(Br)c(OC5CCC(O)CC5)c4n3)ccc12 (stereo not given), the growth is reported as -27.2% (active). For Cc1noc2c(Cc3ccccc3)nn(CC(=O)N/N=C/c3ccc(F)cc3)c(=O)c12, the growth was 5.87% (active). For O=C(CSc1nnc(-c2c[nH]c3ccccc23)n1-c1ccccc1)Nc1ccc(C(=O)/C=C/c2ccc(Cl)cc2)cc1, the growth was 45.8%. In the case of CC(=O)Nc1ccc(-c2cn(-c3cccc(C(=O)Nc4ccc(Cl)c(C(F)(F)F)c4)c3)nn2)cn1, the growth is reported as -56% (active). Work on Nc1nnc(-c2c[nH]c3ccc(F)cc23)c(-c2c[nH]c3ncccc23)n1 yielded a growth of 37.9%. With O=c1oc2ccc(-c3ccc(F)cc3F)cc2c(=O)n1-c1ccc(Cl)c(C(F)(F)F)c1 the growth was -3.08% (active). O=C(CNc1nc(-c2ccccc2)cs1)Nc1ccc(Cl)cc1[N+](=O)[O-] was tested, and the growth was -56.4% (active). With CN(C)c1cccc2c(S(=O)(=O)Nc3cccc(-c4csc(NC(=O)CCCCCN5CCN(c6cc7c(cc6F)C(=O)N(C6CCC(=O)NC6=O)C7=O)CC5)n4)c3)cccc12 (stereo not given) the growth was 70%. For CC(=O)Nc1ccc(-c2cn(-c3cccc(C(=O)Nc4cc(C(F)(F)F)cc(C(F)(F)F)c4)c3)nn2)cn1, the growth was 1.1% (active). For N#Cc1c(NC(=O)c2ccc(C(F)(F)F)c(Cl)c2)sc2c1CCC(=O)C2, the growth was -98.8% (active). With Cc1cc(C)cc(Oc2cccc(-c3c(C)nnn3C3CCN(CCN(C)C)CC3)n2)c1 the growth was 15.8%. CC(=O)NNc1ccc2nnc(-c3ccc(Br)cc3)n2n1 was tested, and the growth was 82.1%. With COc1cccc(-c2ccnc(/N=C(\N)Nc3ccc(S(=O)(=O)Nc4nc(C)cc(C)n4)cc3)n2)c1 the growth was 64.1%. COc1cc(NC(=O)c2cc(-c3ccc(F)cc3F)ccc2O)cc(OC)c1OC was tested, and the growth was 9.27% (active). CCOC(=O)c1c(CSc2ccccc2)n(C)c2cc(CN(C)C)c(O)c(CN(C)C)c12 showed a growth of 28%. COC1=C[C@]23CCC(=O)N2CCc2cc4c(cc2[C@@H]3[C@@H]1OC(=O)CCCC(C)C)OCO4 gave a growth of 36.3%.
